Out of some 310,000 compounds screened, about 14,000 (4.5%) showed an effect of 50% or more. The effect is printed as a negative number. This excerpt belongs to a sample that is enriched for strong results.
What follows are compounds tested against human ether-à-go-go-related gene (hERG) potassium channel (human, UniProt Q12809) (assay: primary screen, population patch clamp on CHO cells stably expressing hERG; higher = less effect of the substance).
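Note: peak tail current of the secondary pulse compared with the same well before compound.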

Chain of human ether-à-go-go-related gene (hERG) potassium channel (Q12809 whole entry, looked up): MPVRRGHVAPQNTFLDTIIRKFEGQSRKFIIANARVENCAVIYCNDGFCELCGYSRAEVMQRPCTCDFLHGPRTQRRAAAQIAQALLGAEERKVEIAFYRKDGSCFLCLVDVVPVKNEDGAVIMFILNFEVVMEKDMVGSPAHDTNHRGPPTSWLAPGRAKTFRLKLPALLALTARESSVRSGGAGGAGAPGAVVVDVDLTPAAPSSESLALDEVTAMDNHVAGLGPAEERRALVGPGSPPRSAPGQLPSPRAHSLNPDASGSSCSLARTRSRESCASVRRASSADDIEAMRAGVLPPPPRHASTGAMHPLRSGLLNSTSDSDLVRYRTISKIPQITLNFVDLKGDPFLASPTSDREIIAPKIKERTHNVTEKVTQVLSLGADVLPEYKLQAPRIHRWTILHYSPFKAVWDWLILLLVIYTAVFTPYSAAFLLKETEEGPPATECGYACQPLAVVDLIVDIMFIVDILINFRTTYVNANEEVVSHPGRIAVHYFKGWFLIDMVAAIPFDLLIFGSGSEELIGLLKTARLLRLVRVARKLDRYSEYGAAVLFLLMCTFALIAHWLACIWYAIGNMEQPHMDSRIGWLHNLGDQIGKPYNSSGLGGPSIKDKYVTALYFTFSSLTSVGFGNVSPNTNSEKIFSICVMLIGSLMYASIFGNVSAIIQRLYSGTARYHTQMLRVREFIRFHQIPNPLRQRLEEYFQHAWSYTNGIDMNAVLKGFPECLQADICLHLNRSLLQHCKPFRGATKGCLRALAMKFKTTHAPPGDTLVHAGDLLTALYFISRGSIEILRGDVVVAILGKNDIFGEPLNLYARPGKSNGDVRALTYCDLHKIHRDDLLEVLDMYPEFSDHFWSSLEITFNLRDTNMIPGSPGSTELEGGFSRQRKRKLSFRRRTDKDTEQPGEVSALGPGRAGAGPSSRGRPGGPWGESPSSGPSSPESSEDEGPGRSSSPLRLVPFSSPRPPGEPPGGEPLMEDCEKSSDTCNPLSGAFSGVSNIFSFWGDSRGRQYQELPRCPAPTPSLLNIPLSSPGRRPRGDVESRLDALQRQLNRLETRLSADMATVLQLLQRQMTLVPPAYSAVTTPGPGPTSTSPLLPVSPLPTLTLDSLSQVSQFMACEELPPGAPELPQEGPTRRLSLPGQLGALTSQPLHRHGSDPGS

Row | Compound | hERG current change (%, negative = inhibition) at 10uM [%]
1 | CC(=O)N1CCOc2ccc(S(=O)(=O)N3CCC(C(=O)NCc4ccc(F)cc4)CC3)cc21 | 4.09
2 | CCN(Cc1ccccc1)C(=O)C1CCN(Cc2sccc2C)CC1.O=C(O)C(=O)O | -44.3
3 | Br.COc1ccc(C(=O)Cn2c(=N)n(C)c3ccccc32)cc1 | -28.8
4 | COc1ccc(C(CC(=O)Nc2ccc(F)cc2)c2ccccc2)cc1 (stereo not shown) | 9.13
5 | O=C(NCc1cccs1)c1cc2c(s1)CS(=O)(=O)C2 | -0.732
6 | CCC1(c2ccccc2)NC(=O)N(CC(=O)c2ccc3c(c2)OCO3)C1=O (stereo not shown) | -4.15
7 | CCc1ccc(N(C(=O)c2csnn2)C(C(=O)NC(C)(C)C)c2ccccn2)cc1 (stereo not shown) | -42.7
8 | CN(CC(=O)Nc1ccccc1Br)C(=O)CCc1nc2ccccc2c(=O)[nH]1 | -15.8
9 | CCn1c(N2CCN(S(=O)(=O)c3ccc(F)cc3)CC2)nc2ccccc21 | -36.2
10 | Nc1nc(CSCc2ccccc2)nc(N2CCOCC2)n1 | -10.2
11 | Cc1ccc(-c2nc(CN3CCCCC3c3cccc(F)c3)c(C)o2)o1 (stereo not shown) | 44.7
12 | CCOC(=O)C1CCN(c2cc3c(cc2NC(=O)c2cc(OC)ccc2Br)n(C)c(=O)n3C)CC1 | 0.12
13 | CCCc1ccc(-c2cc(C(=O)NN3CCOCC3)c3ccccc3n2)cc1 | -3.8
14 | CC(OC(=O)C1CCN(S(=O)(=O)c2ccc(Cl)cc2)CC1)C(=O)N1CCc2ccccc21 (stereo not shown) | -16.4
15 | COc1cc(CN2CCN(Cc3ccc(C)cc3)C(CCO)C2)cc(OC)c1O (stereo not shown) | -51.6
16 | CC(C)(C)c1ccc(C(=O)Oc2ccc3c(c2)OCC3=O)cc1 | 2.55
17 | O=C(CN1C(=O)CNC1=O)Nc1cccc(C(F)(F)F)c1 | 8.56
18 | O=C1OC(c2ccccc2)=C/C1=C/N1CCOCC1 | 2.28
19 | CC(C)(C)NC(=O)C(c1ccc(O)cc1)N(C(=O)Cn1nnc(-c2ccc(F)cc2)n1)c1ccccc1F (stereo not shown) | -1.66
20 | N#CCCN1CCN(S(=O)(=O)c2ccc(C#N)cc2)CC1 | -10.6
21 | CCOc1ncccc1C(=O)OCC(=O)Nc1ccc2c(c1)OCO2 | 12.6
22 | O=C(c1ccc(F)cc1)N1CCN(c2cc(N3CCCCC3)c(F)cc2[N+](=O)[O-])CC1 | -24.6

Row | Compound | hERG current change (%, negative = inhibition) at 10uM [%]
23 | Cc1ccc(NC(=O)Cn2cnc3cc([N+](=O)[O-])ccc3c2=O)cc1 | 0.77
24 | Cc1ccc(Nc2cccc(C(F)(F)F)c2)nn1 | -0.351
25 | Br.N=c1n(CCN2CCCCC2)c2ccccc2n1CC(=O)c1cccs1 | -25.2
26 | COc1cc(S(=O)(=O)N2CCN(C)CC2)c(OC)cc1Cl | 13.2
27 | CC(C)(C)Nc1nc(NCc2cccnc2)nc(N2CCOCC2)n1 | 4.02
28 | CCOC(=O)c1c(C)[nH]c(C)c1C(=O)CSc1ncccn1 | -2.23
29 | CN(C)CCn1c(NCc2ccc3c(c2)OCO3)nc2ccccc21.Cl | -59.5
30 | COc1ccc(NC(=S)N2CCN(C/C=C/c3ccccc3)CC2)cc1 | -24.1
31 | O=C(NCc1cccnc1)c1ccc(COc2ccc(Cl)cc2)cc1 | -58.6
32 | Cc1ccc(-c2noc(Cn3cc(S(=O)(=O)N4CCCC4)ccc3=O)n2)cc1 | 8.62
33 | COc1ccc(CCN(C)C/C=C/c2ccccc2[N+](=O)[O-])cc1OC | -70.8
34 | COc1ccc(Cl)cc1NC(=O)CN(C)C(=O)c1cccc(-n2cnnn2)c1 | -53.6
35 | CCOc1ccc(Cl)cc1S(=O)(=O)N1CCCC1 | -6.06
36 | CC(C)c1ccc[n+](-c2nc([O-])sc2C=O)c1 | 14.7
37 | CCn1cc(CN2CCC(n3nccc3NC(=O)CCCc3ccccc3)CC2)cn1 | -27.3
38 | CNCC(=O)Nc1ccc(Cl)c(C(F)(F)F)c1 | 17.6
39 | O=C(CSc1nnc(-c2ccco2)o1)NCC(=O)c1ccccc1 | -4.72
40 | CCCn1c(=N)c(S(=O)(=O)c2ccc(F)cc2)cc2c(=O)n3cccc(C)c3nc21 | -4.16
41 | COCCCn1c(=NC(=O)c2ccncc2)c(C#N)cc2c(=O)n3cccc(C)c3nc21 | -68
42 | CCOC(=O)CC(=O)CSc1ccc2nnc(-c3cccc(F)c3)n2n1 | -72.2
43 | CCOC(=O)c1c(C)[nH]c(C)c1S(=O)(=O)N1CCN(C(=O)c2ccco2)CC1 | 16.5
44 | Cc1ccccc1-c1nc(CN2CCC(C(=O)NCc3cccnc3)CC2)c(C)o1 | -32.8

Row | Compound | hERG current change (%, negative = inhibition) at 10uM [%]
45 | CCOc1ccc(C(=O)NCC(=O)N2CCN(C/C=C/c3ccccc3)CC2)cc1OCC | -41.7
46 | Clc1cc(Br)ccc1OCCCNCc1ccccc1.O=C(O)C(=O)O | -30.1
47 | Cc1cccn2c(=O)c3cc(C(=O)NC4CCCC4)c(=N)n(C4CCCCC4)c3nc12 | -80.7
48 | CN1C(C(=O)NCc2ccc(OC(F)(F)F)cc2)CC2Cn3c(nc4ccccc43)C21 (stereo not shown) | -78.7
49 | COc1ccc(CCNC(=O)c2ccc(Cl)c(S(=O)(=O)N3CCCCCC3)c2)cc1 | -34.2
50 | COC(=O)c1ccc(NC(=O)C[n+]2ccccc2C)cc1.[Cl-] | 10.1
51 | CCCc1ccc(OCC(=O)NNC(=O)c2cccnc2)cc1 | -10.9
52 | CCOC(=O)CN1C(=O)Nc2ccc(Br)cc2C1c1ccccc1 (stereo not shown) | -56.7
53 | Cc1c(Br)c(=O)oc2c(Br)c(O)ccc12 | 19.9
54 | CCC(C)NC(=O)c1ccc(CSc2nc3ccncc3n2Cc2ccc(F)cc2)cc1 (stereo not shown) | -59
55 | COc1ccc(Cl)c2sc(N(CCN(C)C)C(=O)c3ccc4c(c3)OCCO4)nc12.Cl | -29.2
56 | O=C(O)CCC(=O)N1N=C(c2ccco2)CC1c1ccco1 (stereo not shown) | -78.1
57 | CC(NC(=O)CCCn1cc([N+](=O)[O-])cn1)c1ccccc1 (stereo not shown) | -3.6
58 | CN(C)CCn1c(=O)n(Cc2ccccc2)c(=O)c2c3c(sc21)CCCCC3 | -3.31
59 | CC1(C(=O)NCCCNc2ncc(C(F)(F)F)cc2Cl)C=CCN1C(=O)c1ccccc1 (stereo not shown) | -56.4
60 | CCCN1CCN(C(=O)c2ccc3nc(CC)c(CC)nc3c2)CC1 | 1.54
61 | COc1ccc(CNC(=O)C(=O)NCC2CCCO2)cc1 (stereo not shown) | 9.7
62 | Cc1ccc2nc(SCC(=O)N3CCCC3)nc(=O)n2c1 | -0.651
63 | COC(=O)C(C)Sc1ccc2nnc(-c3ccc(F)cc3)n2n1 (stereo not shown) | -27
64 | O=[N+]([O-])c1ccc(N2CCCC2)c2ncccc12 | 8.6
65 | CC1(C)Cc2c(sc3c2C(=O)N(c2ccccc2)C2=NCCN23)CS1.Cl | -5.58
66 | CCCCC(=O)NC(=S)Nc1ccc(NC(=O)C(C)C)c(OC)c1 | 21.2

Row | Compound | hERG current change (%, negative = inhibition) at 10uM [%]
67 | O=C(CC1C(=O)NCCN1CC(c1ccccc1)c1ccccc1)NCC1CCOCC1 (stereo not shown) | 6.24
68 | COc1ccc(NC(=O)CN2CCOCC2)cc1.O=C(O)C(=O)O | 13
69 | O=C(N/N=C\c1ccc(F)cc1)c1ccc(Cn2cc(Br)c([N+](=O)[O-])n2)o1 | -59.9
70 | CC(NC=O)c1nc2ccccc2n1CCc1ccccc1 (stereo not shown) | 5.34
71 | CCOC(=O)C1CCN(C(=O)CCNC(=O)c2cc(OC)c(OC)c(OC)c2)CC1 | 10.9
72 | Cc1oc(-c2ccccc2F)nc1CN1CCC(C(=O)NCCC2=CCCCC2)CC1 | -71.8
73 | COc1ccccc1NC(=S)N1CCN(C/C=C/c2ccccc2)CC1 | -0.974
74 | COc1ccc(CCN(C)C2CCCN(C(=O)c3sccc3C)C2)cc1OC (stereo not shown) | -55
75 | Br.CCCCn1c(=N)n(CC(=O)c2ccc(Br)s2)c2ccccc21 | -52.8
76 | CC(=O)NC1CC2CCCC(C1)N2C(=O)Nc1ccc(Cl)c(C(F)(F)F)c1 (stereo not shown) | -3.34
77 | COc1ccc(C2NS(=O)(=O)OCC2C)cc1 (stereo not shown) | 16.4
78 | COC(=O)c1ccc(-n2nnnc2SCC(=O)Nc2cc(OC)ccc2OC)cc1 | 2.37
79 | C=C1C(C(=O)N2CCN(C)CC2)C1C(=O)N1CCN(C)CC1 (stereo not shown) | -2.23
80 | CC(C)OCC(O)CN1CCN(C(c2ccccc2)c2ccccc2)CC1.Cl (stereo not shown) | -58.1
81 | COc1nc(NCCN2CCOCC2)nc(Nc2ccccc2)n1 | -50.5
82 | CCCCCCn1c(SCCC)nc2c1c(=O)[nH]c(=O)n2C | -9.85
83 | CCOC(=O)c1c(NC(=O)c2ccccc2C(=O)O)sc2c1CCCC2 | 18
84 | CC(C)CC(=O)Nc1ccc2c(c1)nc(CCN1CCCCC1)n2C | -9.9
85 | CSCC(=O)N1CCCC(CNC(=O)c2ccc(-c3ccccc3)cc2)C1 (stereo not shown) | -28.5
86 | Cc1cccc(N2CCN(C(=O)c3ccc(CS(=O)Cc4ccc(Cl)cc4)o3)CC2)c1C (stereo not shown) | -57
87 | COc1cc(NC(=O)c2ccc3snnc3c2)cc(OC)c1 | 13.5
88 | O=C(c1ccco1)N1CCN(C(=O)c2ccc(CS(=O)c3ccc(F)cc3)o2)CC1 (stereo not shown) | 11.8

Source: article PMC4336329 (PLoS ONE, 2015)
